High-throughput results deposited in PubChem BioAssay by National Center for Advancing Translational Sciences (NCATS).
KAT2A inh: blocks human GCN5L2 histone acetyltransferase; Q92830; GCN5L2 HAT assay, ThioGlo1 CoA-SH fluorescence; Potency, µM (titrated, usually from 58.9 µM), for inactives: at the top dose activity change, negative = inhibition, usual class: inhibitors; 390,000 tested, 0.21% active; also: % is scaled to controls: 0 for no effect and ±100 for the full control effect
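GCN5L2 (20 nM) in 50mM HEPES pH 7.5, 0.1mM EDTA, 0.01% Tween-20 preincubated 15 min with compounds at room temperature. Reaction started with H3(1-25) 75uM, acetyl-CoA 70uM, ThioGlo1 50uM; CoA-thiol fluorescence (Ex340/Em540) read at 0 and 20 min.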
Mito fusion act: mitochondrial division inhibition or fusion activation; S. cerevisiae fusion-defective mutant growth rescue, CellTiterGlo 48 h; Potency, µM (titrated, usually from 46.1 µM), without a hit: at the highest dose growth rescue (activation), usual class: activators; 320,000 tested, 0.23% active; AID 485298; also: % of control where 0% means no effect; nearly all actives have a fitted effect of over 45% in size
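S. cerevisiae fusion-defective temperature-sensitive mutants (e.g. fzo1-1, mgm1-5) grown 48 h at 37C in YPEG (ethanol/glycerol non-fermentable) medium with 23 nl compound per well; growth rescue read as CellTiterGlo luminescence.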
VDR inhibitor: inhibitors of human vitamin D receptor | P11473 | VDR-SRC2-3 peptide fluorescence polarization, 2 h | Potency, µM, for the others: max response, negative = inhibition, usual class: inhibitors | 400,000 tested, 0.93% active | AID 504847; also: % is scaled to controls: 0 for no effect and ±100 for the full control effect
Target sequence (P11473 whole entry, looked up): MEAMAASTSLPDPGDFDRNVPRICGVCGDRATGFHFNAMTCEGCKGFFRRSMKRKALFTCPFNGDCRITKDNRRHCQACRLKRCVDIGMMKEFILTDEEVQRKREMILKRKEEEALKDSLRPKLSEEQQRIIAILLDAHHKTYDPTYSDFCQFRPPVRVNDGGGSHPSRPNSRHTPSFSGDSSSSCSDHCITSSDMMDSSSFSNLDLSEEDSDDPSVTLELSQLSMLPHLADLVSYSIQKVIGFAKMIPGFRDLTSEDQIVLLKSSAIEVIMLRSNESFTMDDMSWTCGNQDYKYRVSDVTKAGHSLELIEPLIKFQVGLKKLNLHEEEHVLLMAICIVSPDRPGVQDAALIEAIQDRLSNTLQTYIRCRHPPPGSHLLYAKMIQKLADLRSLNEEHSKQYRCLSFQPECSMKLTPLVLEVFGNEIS
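Reagent solutions, kept cold and dark, are dispensed first; compounds are then pinned in at 23 nl, plates briefly spun, and incubated 2 h at ambient temperature. Inhibition of VDR–SRC2-3 peptide binding is read by fluorescence polarization.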
PLK1 PBD block: PLK1 (human) polo-box domain binding inhibition; P53350; Plk1 PBD binding of FITC phosphopeptide, fluorescence polarization; Potency, µM, inactives show max response, negative = inhibition, usual class: inhibitors; 360,000 tested, 2.8% active; AID 720504; also: series mostly up to about 57 µM; % is scaled to controls: 0 for no effect and ±100 for the full control effect; nearly all actives have a fitted effect of over 65% in size
GLS inh: glutaminase GLS (human) inhibition; GLS enzymatic activity, qHTS titration; Potency, µM (highest dose often 45.5 µM), inactives show at the top dose activity change, negative = inhibition, most hits filed as inhibitors; O94925; AID 624170; 410,000 tested, 0.21% active; also: % is scaled to controls: 0 for no effect and ±100 for the full control effect
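Compounds were pin-transferred onto hKGA, after which L-glutamine (1 mM solution) and a detection mix of glutamate oxidase, HRP and Amplex Red were added. Initial and 30 min RT fluorescence reads were collected.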
PKM2 activator: increases activity of human pyruvate kinase M2 | P14618 | purified PKM2, Kinase-Glo ATP luminescence, activation; response scale: 0% is enzyme alone, no compound | Potency, µM (series often up to 57.5 µM), inactives show at the highest dose activation, most hits filed as activators | 260,000 tested, 0.34% active; also: % is scaled to controls: 0 for no effect and ±100 for the full control effect; nearly all actives have a fitted effect of over 55% in size
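Kinase-Glo luminescence reports ATP generated from ADP (0.1 mM) and PEP (0.5 mM) by purified hPK-M2 after 1 h at room temperature, pH 7.2 imidazole buffer; intermediate enzyme activity allows detecting inhibitors and activators.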
* hit, by the source's call; ? = inconclusive; . = no result given; [ ] = dose if it differs, or a comment. The list is not random: actives were taken first. Their share in the collection is about 3.4%. Calls follow the shape of the dose curve; as a rule, active = well fitted curve in the direction sought with a large enough effect; inconclusive = small, poorly fitted or top-dose-only effect, or another doubt; inactive = no such curve, though single readings can be large; an effect the other way counts as inactive or inconclusive. Potency is read from the fitted curve at half-maximal effect.

SMILES	KAT2A inh	Mito fusion act	VDR inhibitor	PLK1 PBD block	GLS inh	PKM2 activator
CCOc1ccc(C(=O)CCC(=O)N(CC)CC(=O)NCc2cccs2)cc1	-18%	-4%	-6%	-7%	7%	.
COC(=O)c1ccc(CN(C(C)=O)c2ccccc2)o1	-10%	-1%	?	27µM*	3%	4%
COc1ccc2[nH]cc(CCNc3ncncc3-c3cccc(NS(C)(=O)=O)c3)c2c1	-15%	.	-9%	.	.	.
CCCCCC(=O)Nc1sc(C)c(C)c1C#N	-17%	-8%	?	11µM*	-4%	5%
Cc1onc(-c2ccccc2Cl)c1C(=O)N1CCc2ccccc21	-5%	8%	-9%	-11%	6%	0%
NNC(=O)c1[nH]c2ccc(Cl)cc2c1-c1ccccc1	-1%	20%	79µM*	-13%	-22%	1%
Nc1ncc(Br)cc1S(=O)(=O)Nc1cc(C(F)(F)F)cc(C(F)(F)F)c1	-39%	-14%	?	30µM*	5%	.
Nn1c(Cc2ccccc2)n[nH]c1=S	0%	2%	23%	0%	14%	-9%
CN(O)/C=C/C(=O)c1ccc(Br)cc1	-6%	-2%	-4%	27µM*	-5%	-1%
CC(=O)c1ccc(S(=O)(=O)N2CCN(c3nn(C)c(=O)n(C)c3=O)CC2)cc1	3%	3%	?	-8%	0%	.
O=C(Cn1sc2ccccc2c1=O)NC12CC3CC(CC(C3)C1)C2	14µM*	-35%	?	3µM*	?	-39%
COc1cc(C(=O)OCC(=O)Nc2c(C)n(C)n(-c3ccccc3)c2=O)c([N+](=O)[O-])cc1OC	-1%	-8%	-21%	-4%	11%	.
O=C(NNC(=O)c1ccccc1OCc1ccccc1)c1ccccc1F	-1%	13%	12%	-1%	6%	.
COC(=O)C(C)CCCC(C)CCCC(C)CCCC(C)C (stereo unspecified)	-10%	.	11%	.	.	.
Cc1sc(NC(=O)CCCC(=O)O)c(C#N)c1C	-17%	-4%	3%	-8%	8%	8%
Cc1cc(S(=O)(=O)ON2C(=O)c3ccccc3C2=O)ccc1F	-1%	-2%	32µM*	6.7µM*	26%	4%[0.46 µM]
CC(C)(C#N)NC(=O)C1CCCN1S(=O)(=O)c1ccc2ccccc2c1 (stereo unspecified)	4%	3%	7%	0%	-12%	-2%
CCOC(=O)N1CCN(C(=O)C[C@@H]2C[C@@]3(C(=O)OC)CC(C)(C)CC=C3N(Cc3cccc4ccccc34)C2=O)CC1	.	.	.	3%	.	.
Oc1ccc(/C=N/Nc2ccc(Cl)nn2)c(O)c1O	-5%	1%	-2%	17µM*	?	.
COc1ccc(S(=O)(=O)N2CCc3ccccc32)cc1C(=O)OCc1c(C)noc1C	-10%	7%	-23%	?	-2%	11µM*
Cc1ccc(NC(=O)C2CCCN2S(=O)(=O)c2ccc3nc(-c4ccccc4)[nH]c3c2)cc1F (stereo unspecified)	-17%	.	10%	.	-8%	.
Cc1ccccc1CNS(=O)(=O)c1c(C)[nH]c(C)c1C(=O)N1CCCCC1	-3%	12%	-25%	27µM*	20%	-2%[0.46 µM]
CCC(=O)Nc1nc(=S)ss1	-20%	-2%	45µM*	21µM*	4%	-32%
O=C1C=C(c2ccccc2)C(c2ccccc2)C1 (stereo unspecified)	.	.	11%	1%	-1%	.
Cc1cccc(CS(=O)(=O)c2nnc([C@H](Cc3ccccc3)NC(=O)OC(C)(C)C)o2)c1	-9%	1%	?	2.7µM*	-6%	?
SMILES	KAT2A inh	Mito fusion act	VDR inhibitor	PLK1 PBD block	GLS inh	PKM2 activator
Cc1cccc(C)c1-n1nnnc1C1c2ccccc2C(=O)N1CCCn1ccnc1 (stereo unspecified)	.	.	.	-9%	5%	.
Oc1ccc(Cl)cc1C1C=C(c2ccc3c(c2)OCO3)NC(c2ccc(Br)cc2)N1 (stereo unspecified)	.	.	1%	.	.	.
CNc1cc(-c2ccccc2C)ncn1	?	.	50µM*	.	.	.
C[N+](C)(C)CC(=O)N1CCN(c2ccc3ccccc3n2)CC1	-2%	-10%	17%	-5%	-5%	.
Cc1noc(C)c1-c1nccc(NCc2cccnc2)n1	-11%	.	-18%	.	.	.
C=CCc1cccc(CNc2nc3ccccc3n2C)c1O	-9%	0%	1%	-10%	9%	32µM*
O=C(CC1OC(=O)c2ccccc21)Nc1ccccc1N1CCOCC1 (stereo unspecified)	-4%	2%	-4%	-9%	2%	-3%
COc1ccc(N2C3=C(CC4=C2CC(C)(C)CC4=O)C(=O)CC(C)(C)C3)cc1	34%	-2%	-89%	8.4µM*	?	?
CC(=O)N1N=C(c2c(-c3ccccc3)c3cc(Br)ccc3[nH]c2=O)CC1c1ccco1 (stereo unspecified)	2%	9%	79µM*	-18%	0%	1%
COc1cc(C)c(-c2[nH]ncc2-c2csc(C)n2)c(O)c1	1%	-4%	-13%	30µM*	43%	6%
O=C(Nc1ccccc1SC(=O)c1ccccc1)c1ccccc1	.	.	.	4.2µM*	0%	.
CC(Oc1ccccc1)C(=O)Nc1ccc(S(=O)(=O)N2CCN(C)CC2)cc1 (stereo unspecified)	1%	-2%	-25%	-6%	-1%	.
COc1ccccc1Nc1ccc(N)cc1	-3%	-7%	-3%	-21%	11µM*	-6%
Cc1cccc(NC(=O)/C(C#N)=C/c2cccc([N+](=O)[O-])c2)n1	-1%	3%	?	27µM*	30%	.
O=C(CCC(=O)c1ccccc1)NCCc1c[nH]c2ccccc12	-5%	15%	10%	0%	20%	5%
CC12CCC(C/C1=N\N=C1\NC(=O)/C(=C\c3cccc(Br)c3)S1)C2(C)C (stereo unspecified)	-20%	14%	-1%	30µM*	-13%	0%
C/C=C\C=C/C(=O)Nc1cccc(C2=NOC3(C2)C[C@@H](C(N)=O)N(C(=O)C2(C)CC2)C3)c1 (stereo partly specified)	-7%	19%	?	-27%	-4%	?
O=C(Cc1ccc([N+](=O)[O-])cc1)N1N=C(c2ccncc2)CC1(O)C(F)(F)F (stereo unspecified)	0%	1%	?	27µM*	2%	-6%
CC1CCC(C(C)C)C(=O)/C1=C/c1ccc(N)cc1 (stereo unspecified)	-8%	7%	?	24µM*	?	-2%
CN1/C(=C/c2cccc[n+]2CCO)Sc2ccccc21	-22%	-2%	-8%	11%	3%	-6%
CC1C(=O)N(Cc2cn(CC3CCCCC3)nn2)CCS(=O)(=O)N1Cc1ccc(-c2ccc(Cl)cc2)cc1 (stereo unspecified)	.	.	.	-5%	6%	.
